The sample as a whole holds a higher share of hits than the screen did.
N370S GC mod = N370S glucocerebrosidase modulation, Gaucher chaperone candidate; AID 2101; N370S GC spleen homogenate, 4MU-glucoside fluorescence; P04062; Potency, µM (highest dose often 59.4 µM), without a hit: top-dose activity change, negative = inhibition, actives largely listed as inhibitors; 330,000 compounds, 0.092% hits;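 also: potency is read from the fitted curve at half-maximal effect; 0% = full enzyme activity and -100% = no enzyme basal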
Glioma ERSR ind = induces the endoplasmic reticulum stress response in human glioma cells; U87-MG GRP78 promoter luciferase reporter, 16 h; Potency, µM, for the others: at the top dose activation, usual class: activators; 420,000 compounds, 0.02% hits; AID 602332; also: potency is read from the fitted curve at half-maximal effect; series mostly up to about 76 µM; % of control where 0% means no effect; nearly all actives have a fitted effect of over 35% in size
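ERSR induction read as luciferase luminescence (Bright-Glo, 10 min at room temperature) in stably transfected human U87-MG glioma cells exposed to compounds for 16 h, using GRP78 as sensor.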
Integrin act MD = integrin-mediated muscular dystrophy alleviation activation; alpha7betagal myoblasts, beta-gal FDG fluorescence, 48 h; Potency, µM (top dose mostly 38.3 µM), for inactives: at the highest dose activation, hits mostly activators; 350,000 compounds, 0.064% hits; AID 624291;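 also: potency is read from the fitted curve at half-maximal effect; 100% = response of the positive control SU9516; nearly all actives have a fitted effect of over 60% in size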
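Alpha7betagal+/- myoblasts (passage 13) were plated 16-24 hr, then exposed to compounds (1:260 dilution of DMSO stock) for 48 hours at 37C. After MPER lysis, β-galactosidase reporter activity was read as FDG fluorescence (ex 480/em 540) after 30 minutes.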
Apoferritin bind = binds horse apoferritin like a general anesthetic; AID 485281; Potency, µM (top dose mostly 77.5 µM), for the others: at the highest dose activity change, negative = displacement, actives largely listed as inhibitors; 350,000 compounds, 0.074% hits; apoferritin/1-aminoanthracene competitive binding, fluorescence; P02791; also: potency is read from the fitted curve at half-maximal effect; % is scaled to controls: 0 for no effect and ±100 for the full control effect; nearly all actives have a fitted effect of over 20% in size
Target sequence (P02791 2-175 limits assumed): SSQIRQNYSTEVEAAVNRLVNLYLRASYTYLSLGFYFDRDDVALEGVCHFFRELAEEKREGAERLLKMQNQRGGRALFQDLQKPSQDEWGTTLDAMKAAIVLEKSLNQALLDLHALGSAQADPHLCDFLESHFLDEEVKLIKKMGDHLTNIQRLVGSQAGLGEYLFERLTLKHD
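Steps: apoferritin (10 uM) was premixed with half-saturated 1-AMA in PBS, compounds were pin-transferred, plates stood 10 min at room temperature, fluorescence was read at 380/535 nm, and curves were fitted with a Hill equation.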
CBFb-RUNX1 inh = CBF-beta/RUNX1 interaction disruption; Q01196+Q13951; AlphaScreen CBFb-His/RUNX1-biotin binding, biochemical; Potency, µM (doses to about 59.8 µM), for inactives: at the highest dose activity, negative = inhibition, actives largely listed as inhibitors; 230,000 tested, under 10 active; AID 1477; also: % of control where 0% means no effect
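CBFb-His/RUNX1-biotin, 30 nM each, preincubated 20 min RT; compound 15 min RT; Ni + streptavidin beads 50 ng each, 90 min RT; AlphaScreen read.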
ClpP mod = qHTS Assay for Activators of ClpP. ATP-dependent Clp protease proteolytic subunit (Bacillus subtilis (strain 168)), P80244. Potency, µM (series often up to 57.5 µM), without a hit: top-dose activity change, negative = active. 340,000 compounds, 1.9% hits. purified B. subtilis ClpP, FRET peptide cleavage, 20 min. AID 651965, 2013; active = well fitted falling curve with a large enough effect; inconclusive = small, poorly fitted or top-dose-only effect; inactive = no such curve, though single readings can be large or run the other way; also: potency is read from the fitted curve at half-maximal effect; the source files actives as falling curves though it sought activators and does not explain the sign; nearly all actives have a fitted effect of over 65% in size
Target sequence (P80244 whole entry, looked up): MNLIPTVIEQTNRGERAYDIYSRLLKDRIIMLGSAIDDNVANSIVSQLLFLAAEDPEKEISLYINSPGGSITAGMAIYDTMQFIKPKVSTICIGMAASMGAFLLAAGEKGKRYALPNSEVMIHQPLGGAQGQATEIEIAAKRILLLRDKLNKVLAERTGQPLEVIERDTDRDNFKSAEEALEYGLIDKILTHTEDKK
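Purified B. subtilis ClpP, 10 microg/mL final in Tris/HCl pH8 with KCl, BSA, glycerol and Tween-20, cleaved an Abz/nitrotyrosine-quenched decapeptide. Fluorescence (ex 320, em 430) was read at 0 and 20 min at room temperature. Delta was normalized to 5.8 microM ADEP and DMSO/no-enzyme controls.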
* marks the source's active call; other numbers are inactive results; u = inconclusive; x = not tested or not shown; ! = not confirmed by another sample; [ ] = another dose, or the depositor's remark. Unless noted, calls follow the shape of the dose curve; as a rule, active = well fitted curve in the direction sought with a large enough effect; inconclusive = small, poorly fitted or top-dose-only effect, or another doubt; inactive = no such curve, though single readings can be large; an effect the other way counts as inactive or inconclusive.

SMILES	N370S GC mod	Glioma ERSR ind	Integrin act MD	Apoferritin bind	CBFb-RUNX1 inh	ClpP mod
CC(C)(Oc1ccc(Cl)cc1)C(=O)Nc1ccc2oc(-c3ccncc3)nc2c1	-8%	-4%	1%	-3%	6%	28µM*
CCCNC(=O)CSc1nc(-c2ccc(OC)cc2)cc(C(F)(F)F)n1	x	-1%	x	-4%	x	3.2µM*
Cc1ccc2c(C(=O)CNc3nccs3)c[nH]c2c1	x	-3%	x	x	x	1%
CCOc1ccc(CN2CCNC(=O)C2CC(=O)NCCN2CCOC2=O)cc1 (stereo not drawn)	-5%	0%	18%	-10%	x	28µM*
COc1cc(C=O)ccc1OCc1ccccc1Br	-9%	1%	7%	-21%	u	-1%
CCCCN(CCCC)CCCNC(=O)c1cc(-c2ccc(Cl)s2)nc2ccccc12	x	-4%	x	3%	x	35µM*
CC(C)(C)n1ncc2c(=O)n(Cc3cccc(F)c3)cnc21	x	3%	x	x	x	x
CCCn1c(/C=C/c2ccccc2)nc2ccccc21	-1%	0%	-35%	-2%	u	13µM*!
C=CCOC(=O)COc1ccc2c(C)c(C)c(=O)oc2c1C	4%	2%	18%[7.66 µM]	-6%	11%	16µM*
Cc1ccc(C)c(N2CCN(c3nc4ccccc4c(=O)n3-c3ccc(Cl)cc3)CC2)c1	x	-3%	x	-12%	x	-4%
CC1(C)CC(=O)c2sc(NC(=O)CN3CCCCC3)nc2C1	-11%	-1%	2%	-18%	7%	16µM*
CCOC(=O)C1CCN(CC(=O)N2CCCc3c2c(=O)oc2ccc(OCc4ccccc4)cc32)CC1	x	-3%	x	-7%	x	-11%
Cc1ccc(S(=O)(=O)N(C)C)cc1NC(=S)NNC(=O)C1CC1	2%	-3%	35%	-11%	-28%	-1%
CCN1CCN(C(=O)c2cn(CCOC)c(=O)c3c2c2ccccc2n3C)CC1	23%	-5%	-22%[7.66 µM]	25%	8%	u
O=C(CN1c2ccccc2Sc2ccccc21)NNC(=S)Nc1ccc(Cl)cc1Cl	4%	3%	4%	-3%	-5%	-4%
CC1(C)CC(N=c2cc(-c3ccccc3)oc3ccc(Cl)cc23)CC(C)(C)N1	-15%	6%	-60%	-19%	-1%	5%
OC(c1ccc(OCc2ccccc2)cc1)c1nnc(-c2ccccc2)o1 (stereo not drawn)	-7%	-4%	-55%	u	-1%	14µM*
CCN(CC)c1ccc(/C=N/NC(=O)Cc2cccs2)cc1	8%	2%	25%	104%	-7%	28µM*
COC(=O)C1CCCCN1Cc1nc(N(C)C)c2ccccc2n1 (stereo not drawn)	x	-1%	x	x	x	x
O=C1CC(O)(C(F)F)Oc2ccc3ccccc3c21 (stereo not drawn)	5%	-2%	15%	63%	-2%	25µM*
CC1(C)Cc2c(c(N3CCOCC3)nc3sc(C#N)c(N)c23)CS1	10%	-3%	-24%	7%	6%	28µM*
Cc1ccc(-n2nc(CO)c(C(=O)NCc3cccnc3)n2)cc1C	x	-1%	x	-10%	x	16µM*
NC(N)=NCCC[C@H](NC(=O)CC1(CC(=O)N2CCN(C3c4ccccc4NC(=O)c4ccccc43)CC2)CCCC1)C(=O)NCCn1c(=O)n(-c2ccccc2)n(-c2ccccc2)c1=O (stereo partly drawn)	18µM*	x	x	u	-9%	x
Cc1sc(NC(=O)c2ccco2)c(C(c2ccccc2)N2CCC(C)CC2)c1C (stereo not drawn)	16%	2%	11%	-23%	3%	28µM*
CC(C)c1ccccc1NC(=O)Cn1c(/C=C/c2ccccc2)nc2ccccc21	-3%	8%	-60%	-11%	14%	x
CCOC(=O)c1c(NC(=O)c2ccccc2N(C)S(=O)(=O)c2ccccc2)sc2c1CCCC2	30%	-6%	-31%	3%	24%	13µM*

Compound activity: PubChem BioAssay, National Center for Advancing Translational Sciences (NCATS)
